# According to PubChem BioAssay AID861 (The Scripps Research Institute Molecular Screening Center, 2007):
# The campaign covered roughly 200,000 compounds. About 360 (0.18%) were called active. No stated cut-off is given here; in the data, active means inhibition above about 25%; inactive means the rest. The list comes from a sample in which actives are over-represented; it also holds similar structures and randomly drawn compounds.
# Target: Toll-like receptor 4 (Homo sapiens) + Myeloid differentiation primary response protein MyD88 (Homo sapiens) (UniProt O00206+Q99836)
# Test: inhibitors of TLR4-MyD88 association in cells, primary screen, cell-based, HeLa CL3-4, BLA complementation, FRET ratio (AID 861);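 further: 0% = vehicle and 100% = reference inhibitor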
# Conditions: HeLa CL3-4 TLR4/MyD88 BLA complementation, at 8.4 µM, stronger effect = higher value
# Chain of Toll-like receptor 4 (Homo sapiens) + Myeloid differentiation primary response protein MyD88 (Homo sapiens) (O00206 whole entry, looked up): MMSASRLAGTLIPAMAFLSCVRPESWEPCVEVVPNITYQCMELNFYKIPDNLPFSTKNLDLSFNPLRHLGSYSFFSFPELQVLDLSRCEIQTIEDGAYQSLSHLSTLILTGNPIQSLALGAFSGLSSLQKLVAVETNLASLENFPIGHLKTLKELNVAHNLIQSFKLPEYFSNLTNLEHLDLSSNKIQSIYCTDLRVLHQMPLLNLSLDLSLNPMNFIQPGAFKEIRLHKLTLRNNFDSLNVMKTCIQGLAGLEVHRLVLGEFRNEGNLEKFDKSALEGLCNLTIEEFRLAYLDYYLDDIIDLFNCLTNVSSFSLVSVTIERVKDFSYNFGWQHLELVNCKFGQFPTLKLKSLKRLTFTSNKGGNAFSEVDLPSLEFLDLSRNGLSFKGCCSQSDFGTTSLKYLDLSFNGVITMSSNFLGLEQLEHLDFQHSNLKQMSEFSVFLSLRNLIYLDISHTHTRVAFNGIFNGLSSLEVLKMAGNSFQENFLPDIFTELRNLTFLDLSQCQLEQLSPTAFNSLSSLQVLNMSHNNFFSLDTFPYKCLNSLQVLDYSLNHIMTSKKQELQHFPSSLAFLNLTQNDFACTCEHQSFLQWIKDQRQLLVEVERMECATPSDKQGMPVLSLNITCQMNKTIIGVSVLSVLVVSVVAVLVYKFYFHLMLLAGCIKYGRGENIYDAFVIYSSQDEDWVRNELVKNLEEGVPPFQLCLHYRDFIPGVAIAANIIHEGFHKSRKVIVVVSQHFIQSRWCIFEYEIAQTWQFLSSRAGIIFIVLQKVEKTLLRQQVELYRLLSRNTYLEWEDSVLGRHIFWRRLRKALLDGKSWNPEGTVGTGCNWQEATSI
# Chain of Toll-like receptor 4 (Homo sapiens) + Myeloid differentiation primary response protein MyD88 (Homo sapiens) (Q99836 whole entry, looked up): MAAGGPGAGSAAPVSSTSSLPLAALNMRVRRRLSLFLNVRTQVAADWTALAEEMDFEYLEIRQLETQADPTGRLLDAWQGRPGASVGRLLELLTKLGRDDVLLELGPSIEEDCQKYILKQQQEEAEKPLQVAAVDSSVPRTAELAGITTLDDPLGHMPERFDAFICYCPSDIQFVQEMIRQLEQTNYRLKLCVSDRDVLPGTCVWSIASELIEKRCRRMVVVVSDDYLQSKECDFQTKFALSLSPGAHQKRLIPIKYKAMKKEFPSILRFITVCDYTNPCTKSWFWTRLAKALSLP
row,SMILES,inhibition
1,CCOc1ccc(N2C(=O)/C(=C/c3ccc(C)o3)N(C)C2=S)cc1,-6.16% (inactive)
2,Cc1ccc(OCCCC(=O)NC(C)c2ccccc2)c(C)c1 (stereo not drawn),-0.61% (inactive)
3,O=C(/C=C/c1ccc(F)cc1)Nc1cccc(S(=O)(=O)Nc2cccc(C(F)(F)F)c2)c1,-0.34% (inactive)
4,C=C1c2cc(CC)ccc2NC(=O)N1c1ccc(C)cc1,1.66% (inactive)
5,CCN(CC)c1ccc2cc(C(=O)O)c(=O)oc2c1,2.27% (inactive)
6,O=C(Nc1ccc(Br)cn1)c1ccc([N+](=O)[O-])cc1Cl,0.87% (inactive)
7,CC1=NN(c2ccccc2)C(=O)C1C(=O)c1ccc([N+](=O)[O-])cc1 (stereo not drawn),1.28% (inactive)
8,CCc1cccc(CC)c1NC(=O)COc1ccccc1C(=O)c1cc(C#N)c(=O)n(C2CCCCC2)c1,-16.2% (inactive)
9,Cc1nc(N2CCN(c3ncccn3)CC2)c2oc3ccccc3c2n1,7.8% (inactive)
10,COc1ccc(C2OCC3(CO2)SC(=O)NC3=O)cc1OC (stereo not drawn),6.58% (inactive)
11,CC(C)(C)C(=O)c1cnc(Nc2ccccc2)s1,-8.48% (inactive)
12,Cc1c(Cl)cccc1NC(=S)N(Cc1ccccc1)Cc1cccnc1,1.23% (inactive)
13,CC(CC(=O)O)C(=O)c1ccc(Cl)c([N+](=O)[O-])c1 (stereo not drawn),1.72% (inactive)
14,COC(=O)C1=NN(c2ccccc2)C2C(=O)N(c3ccccc3OC)C(=O)C12 (stereo not drawn),0.17% (inactive)
15,CC(C)c1csc(CN2CCC(CO)(Cc3ccccc3)CC2)n1,-3.76% (inactive)
16,CC1=NN(c2cccc(Cl)c2)C(=O)C12CC(C)=C(C)CS2 (stereo not drawn),2.14% (inactive)
17,COc1cc(NC(=O)COC(=O)c2cnc(C)cn2)c(C)cc1[N+](=O)[O-],0.72% (inactive)
18,CCOc1ccc(-n2cnnn2)cc1S(=O)(=O)N1CCC(C)CC1C (stereo not drawn),-2.33% (inactive)
19,O=C1c2cccc3c([N+](=O)[O-])ccc(c23)C(=O)N1CC1CCCO1 (stereo not drawn),84.1% (active)
20,Cc1nn(C)c(C)c1CN(C(=O)CCc1nnc(Cc2c[nH]c3ccccc23)o1)C(C)C,-4.71% (inactive)
21,Cc1cc(C)c[n+](-c2nc3ccccc3nc2[N-]S(=O)(=O)c2cccs2)c1,-9.34% (inactive)

row,SMILES,inhibition
1,CCCCN(CC)C(=O)c1ccc2c(c1)OCO2,-2.02% (inactive)
2,Cc1ccc(NC(=O)c2cc([N+](=O)[O-])ccc2Cl)c(O)c1,-13.5% (inactive)
3,Cn1cccc1C(C#N)c1ccccc1C#N (stereo not drawn),2.41% (inactive)
4,Cc1cccc(C)c1N1CCN(S(=O)(=O)N2CCCCC2)CC1,-5.18% (inactive)
5,O=C(CO/N=C/c1ccccc1OC(F)F)NC1CCCC1,16.4% (inactive)
6,Cc1nnc(-c2ccc(Oc3ccc(C)c(C)c3)c([N+](=O)[O-])c2)o1,2.54% (inactive)
7,COc1cccc(NCCC(=O)c2cccc([N+](=O)[O-])c2)c1,9.38% (inactive)
8,CC(Sc1nc2c([nH]c3ccccc32)c(=O)n1C)c1ccccc1 (stereo not drawn),8.9% (inactive)
9,Cc1[nH]c2ccccc2c1/C=N\NC(=O)Cn1nnc(-c2ccccc2)n1,-5.01% (inactive)
10,CC1CCN(c2ccc([N+](=O)[O-])cc2C(N)=O)CC1,12.4% (inactive)
11,O=C(/C=C/c1ccc(N2CCOCC2)cc1)c1ccccc1,27.9% (active)
12,Cc1ccnc2nc(C(=O)OCC(=O)N(CC(C)C)CC(C)C)nn12,-2.14% (inactive)
13,COc1cccc(C(=O)Nc2cc3c(cc2Br)OCCCO3)c1,5.11% (inactive)
14,COc1ccc(-c2nn(-c3ccccc3)cc2/C=N/Nc2ccccn2)cc1OC,-3.61% (inactive)
15,CCOC(=O)c1[nH]cnc1C(=O)Nc1ccccc1C,4.26% (inactive)
16,O=C(c1ccc2ccccc2n1)N1CCN(c2ccccc2Cl)CC1,-7.41% (inactive)
17,COc1ccc(C2CC(c3cccs3)=NN2c2ccccc2)cc1 (stereo not drawn),0.51% (inactive)
18,Cc1cccc(C(=O)NC(=S)N2CCN(c3ccc([N+](=O)[O-])cc3)CC2)c1,-12.6% (inactive)
19,Cc1ccc(NC2=C(Cl)C(=O)OC2OC(=O)c2ccccc2C)cc1 (stereo not drawn),-14.9% (inactive)
20,O=c1c2cc3c(=O)n(CC4CCCO4)c(=O)c3cc2c(=O)n1CC1CCCO1 (stereo not drawn),0.88% (inactive)
21,O=C(c1ccc(Cl)cc1)c1cnc(Nc2ccccc2)s1,25.8% (active)

row,SMILES,inhibition
1,CCN(CC)c1ccc2oc(=O)c(C)nc2c1,26.6% (active)
2,COc1ccc(C2Nc3ccccc3C(=O)N2c2ccc(Cl)cc2)cc1Cn1cc([N+](=O)[O-])cn1 (stereo not drawn),-3.28% (inactive)
3,Cc1cc(F)ccc1S(=O)(=O)N1CCCOC1CNC(=O)C(=O)NCCC1=CCCCC1 (stereo not drawn),-6.72% (inactive)
4,C=CCN(CC=C)CCOc1ccccc1[N+](=O)[O-],9.15% (inactive)
5,COc1ccc(NC(=S)NCC2CCN(c3ccc(OC)cc3)C2)cc1 (stereo not drawn),-0.81% (inactive)
6,Nc1nc(SCC(=O)NCCN2CCOCC2)nc2sc3c(c12)CCC3,4.71% (inactive)
7,COc1ccc(-c2oc3ncn(Cc4ccco4)c(=N)c3c2-c2ccc(OC)cc2)cc1,-4.97% (inactive)
8,O=C(CN1CCCC1)N1CCN(c2ccccc2)CC1,-1.74% (inactive)
9,O=C(/C=C/c1ccccc1)c1ccoc1,4.74% (inactive)
10,CC(=O)c1c(C)[nH]c(C(=O)OCC(=O)Nc2sc3c(c2C#N)CCCC3)c1C,-2.59% (inactive)
11,C/C=C/c1ccc(OCCOc2ccc(C=O)cc2OC)c(OC)c1,-6.21% (inactive)
12,CC(C)(C)NC(=O)NC(=O)COC(=O)Cc1ccc(Cl)cc1Cl,16.8% (inactive)
13,CCOc1cc(NC(=S)NCc2ccco2)c(OCC)cc1NC(=O)c1ccco1,-15.2% (inactive)
14,COc1ccc(Cc2nnc(N/N=C/c3ccccc3O)[nH]c2=O)cc1OC,-8.91% (inactive)
15,CC(C)CCN1C(=O)c2ccc(C(=O)Nc3cccc(S(N)(=O)=O)c3)cc2C1=O,1.58% (inactive)
16,COc1cc(/C=N/O)ccc1OCc1ccc([N+](=O)[O-])cc1,-3.68% (inactive)
17,Cc1nnc(SCC(=O)N2c3ccccc3C(C)(c3ccc(Cl)cc3)CC2(C)C)s1 (stereo not drawn),-17.2% (inactive)
18,CCSc1nc(C)nc2c1oc1ccccc12,1.7% (inactive)
19,CNC(=O)c1ccsc1NC(=O)c1ccc(S(=O)(=O)N2CCOCC2)cc1,0.17% (inactive)
20,CCn1c(SCc2cc(=O)n3ccsc3n2)nc2ccccc21,-21.4% (inactive)
21,CCN1CCC2(CCN(Cc3cn[nH]c3-c3ccc(OC)c(F)c3)C2)C1 (stereo not drawn),-1.36% (inactive)
